Screens as filed in PubChem.
Only some compounds are listed: those with a hit (about 5.1% of all), similar ones and a draw of the others.
Tau fluor cs: counter-screen for tau fibril formation inhibitors; tau K18 P301L Alexa594 fluorescence, heparin fibrillization; Potency, µM (series often up to 57.7 µM), for the others: at the top dose activity change, negative = decrease; hit rate 0.93% among 280,000; note: potency is the fitted concentration of half-maximal effect; nearly all actives have a fitted effect of over 55% in size
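Human tau K18 P301L (15 uM unlabeled, 0.24 uM Alexa 594-labeled) in 100 mM sodium acetate pH 7 with 20 uM heparin, 6 hr at 37 C. ThT 30 uM added, 1 hr ambient; Alexa 594 FP and total fluorescence read at 555/632 nm.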
JMJD2E inh: inhibitors of human JMJD2E histone demethylase; B2RXH2; JMJD2E catalytic domain, FDH-coupled NADH fluorescence (FDH is formaldehyde dehydrogenase); hit rate 1.6% among 230,000; Potency, µM (titrated, usually from 57.1 µM), without a hit: top-dose activity change, negative = inhibition, actives largely listed as inhibitors; active = well fitted inhibition curve with a large enough effect, not every such curve was filed as active; inconclusive = small, poorly fitted or top-dose-only effect, or another doubt; inactive = no such curve, though single readings can be large or run the other way;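 note: potency is the fitted concentration of half-maximal effect; 0% = wells with enzyme and -100% = buffer wells without enzyme; nearly all actives have a fitted effect of over 50% in size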
PNC inhibitor: perinucleolar compartment assembly inhibition. PC3M PTB-GFP, PNC prevalence imaging, 16 h; stronger effect = lower value. activity change (PNC), negative = inhibition, % at 10 µM. hit rate 3.1% among 140,000;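 active = readout at or below -70, meaning at least 70% loss of cells showing the perinucleolar compartment, a nuclear body marking cancer cells; inconclusive = readout between -30 and a set limit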;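 note: plate controls were DMSO wells for no effect and camptothecin positive control wells for full effect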
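Compounds are pinned in duplicate onto adhered PC3M cells stably expressing GFP-tagged PTB and incubated 16 h at 37 C. Cells are then fixed, nuclei stained with Hoechst, and PNC-positive cells counted.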
Tau fibril FP: blocks human tau fibril formation measured by polarization | P10636 | K18 P301L tau heparin fibrillization, Alexa594 FP, 6 h | Potency, µM (highest dose often 57.7 µM), inactives show at the highest dose activity, negative = inhibition, actives largely listed as inhibitors | hit rate 0.39% among 280,000 | AID 1468; note: potency is the fitted concentration of half-maximal effect; nearly all actives have a fitted effect of over 55% in size
Target sequence (P10636 561-689 P618L limits assumed): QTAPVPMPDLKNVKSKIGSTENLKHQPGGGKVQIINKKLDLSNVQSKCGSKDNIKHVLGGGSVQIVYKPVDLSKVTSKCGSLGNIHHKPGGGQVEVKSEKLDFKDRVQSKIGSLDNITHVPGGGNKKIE
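Quantitative HTS format: compounds meet 15 uM recombinant K18 P301L tau and Alexa 594-tau tracer in 100 mM sodium acetate pH 7; 20 uM heparin triggers fibrillization at 37 C over 6 hr; FP gives the signal.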
Tau ThT inhib: inhibitors of human tau fibril formation, thioflavin T binding; P10636; recombinant tau K18 P301L (four-repeat tau fragment), heparin-induced fibrillization, ThT fluorescence; Potency, µM (highest dose often 57.4 µM), inactives show at the top dose activity, negative = inhibition, hits mostly inhibitors; hit rate 2.1% among 270,000; note: potency is the fitted concentration of half-maximal effect; nearly all actives have a fitted effect of over 55% in size
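Tau K18 P301L fragment (15 uM unlabeled plus 0.24 uM Alexa 594-labeled) in 100 mM sodium acetate pH 7 with compound, fibrillization induced by 20 uM heparin for 6 hr at 37 C. Thioflavin T (30 uM) added, fluorescence read after 1 hr (ex 450, em 510 nm).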
NPSR antagonist: neuropeptide S receptor (human) antagonism, cAMP | CHO-NPSR cells, cAMP TR-FRET, antagonist mode | Potency, µM (top dose mostly 38.3 µM), for inactives: at the top dose activity change, negative = inhibition, most hits filed as inhibitors | hit rate 1% among 220,000; note: potency is the fitted concentration of half-maximal effect; nearly all actives have a fitted effect of over 50% in size
Target sequence (Q6W5P4 whole entry, looked up): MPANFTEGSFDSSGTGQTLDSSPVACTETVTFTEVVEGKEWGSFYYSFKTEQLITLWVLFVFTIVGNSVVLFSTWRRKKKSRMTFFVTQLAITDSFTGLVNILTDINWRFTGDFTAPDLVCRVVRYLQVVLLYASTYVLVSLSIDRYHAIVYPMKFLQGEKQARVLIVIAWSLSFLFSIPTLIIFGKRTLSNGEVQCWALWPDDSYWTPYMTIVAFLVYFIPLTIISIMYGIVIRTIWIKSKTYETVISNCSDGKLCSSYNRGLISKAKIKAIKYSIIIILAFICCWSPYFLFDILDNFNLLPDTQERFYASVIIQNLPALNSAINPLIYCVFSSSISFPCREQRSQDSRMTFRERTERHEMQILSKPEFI
* hit, by the source's call; ? = inconclusive; nt = no result given; [ ] = another dose, or the depositor's remark. Unless noted, calls come from the whole dose curve; as a rule, active = well fitted curve in the direction sought with a large enough effect; inconclusive = small, poorly fitted or top-dose-only effect, or another doubt; inactive = no such curve, though single readings can be large; an effect the other way counts as inactive or inconclusive. Unless noted, % is set by controls: 0 for no effect and ±100 for the full control effect.

SMILES	Tau fluor cs	JMJD2E inh	PNC inhibitor	Tau fibril FP	Tau ThT inhib	NPSR antagonist
CCOc1ccc(NC(=O)c2ccccc2O)cc1	-11%	?	-104*	7%	-13%	3%
CCOC(=O)Nc1ccc(NCc2ccc(F)cc2)nc1N	?	?	nt	?	18µM*	-8%[46.1 µM]
CSc1ccc(CCNC(=O)c2ccc(-c3nc(COc4ccc(C)cc4)c(C)o3)cc2)cc1	0%	nt	nt	?	-6%	nt
C=C(C)C(=O)NNc1ccccc1	3%	14µM*	nt	5%	-6%	6%
CCC(C)NC(=O)c1cccc(NC(=O)c2nsc3ccccc23)c1 (centres undefined)	-14%	nt	nt	-3%	-8%	nt
CCCCc1cc2c(cn1)=C(OC(=O)CCC(=O)OC)C(C)(OC(=O)CC)C(=O)C=2 (centres undefined)	4%[11.6 µM]	0%[11.4 µM]	nt	4%[11.6 µM]	-2%[11.5 µM]	nt
CC(=O)c1ccc(NC(=O)CSc2nnc3ccc(-c4ccc(Br)cc4)nn23)cc1	-20%	nt	nt	?	-5%	nt
Cc1ccc2c(c1)N/C(=C(\C=C(/Cl)[N+](=O)[O-])[N+](=O)[O-])N2	?	?	nt	-8%	18µM*	-5%
Cc1ccc(Cl)cc1-n1c(=O)cc(N2CCN(c3ccc(F)cc3)CC2)[nH]c1=O	0%	nt	nt	6%	0%	nt
COc1cccc(NS(=O)(=O)c2cc(C)sc2C)c1	-6%	2%	-100*	1%	3%	-7%[46.1 µM]
COc1cccc(CNC(=O)C2CCN(c3nc4ccc(Cl)cc4[nH]3)CC2)c1	-15%	nt	nt	8%	-13%	nt
Cc1ccc(N2C(=O)[C@@H]3[C@H](C2=O)C2c4ccccc4C=CN2[C@@H]3C(=O)c2ccco2)c(C)c1 (some centres undefined)	-27%	?	?	?	25µM*	-13%[46.1 µM]
O=C(O)c1ccccc1C(=O)Nc1n[nH]c(=S)s1	-14%	4µM*	5	?	?	-5%[46.1 µM]
Cc1cc(O)c(C(C)C)cc1N=Cc1cc([N+](=O)[O-])ccc1O	?	14%	nt	7.1µM*	3.5µM*	3%
CCOC(=O)c1c(C)nc2ccccc2c1C	-1%	-13%	?	7%	0%	12%[46.1 µM]
COc1ccc(NC(=O)Cn2c(=O)n(Cc3nc(-c4ccccc4)no3)c(=O)c3ccccc32)cc1Cl	-6%	nt	nt	?	?	nt
CCOC(=O)c1cc([N+](=O)[O-])c([N+](=O)[O-])cc1NC(C)=O	-11%	2%	-26	-2%	-5%	10µM*
COc1ccccc1-c1nn(CCC(=O)Nc2ccc(C)cc2)c2nc(C)cc(C)c12	-14%	nt	nt	5%	-15%	nt
COC(=O)/C(C#N)=C1/C=Cc2ccccc2N1C	-4%	-6%	9	-4%	-13%	-1%[46.1 µM]
CC(=O)N1c2ccc(S(=O)(=O)N3CCCCCC3)cc2CC1C(=O)NCc1cccc(C)c1 (centres undefined)	-8%	nt	nt	?	9%	nt
Cn1nc(OCC(N)=O)ccc1=O	5%	-14%	-100*	12%	-1%	0%[46.1 µM]
CC(=O)Nc1sc(NC(=O)c2ccc([N+](=O)[O-])cc2)nc1-c1cccs1	?	-5%	nt	2%	7.9µM*	20%
Cc1ccc(C(=O)N2CCN(c3cccc(Cl)c3)CC2)cc1C	-9%	-7%	?	7%	-17%	?
Cc1cc(C)n2[nH]c(=O)c(N=Nc3ccccc3)c2n1	1%	?	-4	4%	?	?
COc1cc(N2CCCC2)c(OC)cc1/C=C1/NC(=S)NC1=O	?	-5%	?	-6%	11µM*	-25%
SMILES	Tau fluor cs	JMJD2E inh	PNC inhibitor	Tau fibril FP	Tau ThT inhib	NPSR antagonist
COc1ccc(N(C(=O)c2ccc(OC)c(OC)c2)S(=O)(=O)c2ccc(Cl)cc2)cc1	?	nt	nt	0%	?	nt
CCOC(=O)C1=C(C)OC(N)=C(C#N)C1c1ccsc1 (centres undefined)	-14%	-9%	-18	-13%	?	-20%[7.67 µM]
CCCCCCCCCCCCCCCC(=O)NCC(COP(=O)([O-])OCC[N+](C)(C)C)OCC (centres undefined)	-7%	2%	nt	7%	?	10µM*
O=C(NCCOCCO)C(=O)Nc1c2c(nn1-c1ccc(F)cc1)CSC2	-2%	nt	nt	-11%	-5%	nt
O=C1NC(c2ccc(Cl)cc2)Nc2ccccc21 (centres undefined)	-15%	-1%	nt	3%	-11%	0%
Cc1ccc(C=C2C(=O)c3ccccc3C2=O)s1	1%	-7%	13	12%	14µM*	?
Cc1ccccc1OCc1ccc(-c2nc(C#N)c(NCCCN(C)C)o2)o1	?	nt	nt	?	-13%	nt
C=CCC(C)(Nc1ccccc1)C(=O)OCC (centres undefined)	-3%	-3%	nt	0%	-5%	nt
O=C(O)c1ccc(N2C(=O)c3cccc4c(C(=O)O)ccc(c34)C2=O)cc1	0%	28µM*	nt	5%	-3%	10%
COC(=O)c1ccc(NC(=O)Nc2ccc(F)c(Cl)c2)cc1	?	-2%	7	16µM*	?	-13%[46.1 µM]
Cc1occc1-c1nnc(SCC(=O)N2CCOCC2)n1CCc1ccccc1	-2%	-4%	-19	4%	-7%	-10%[46.1 µM]
Cc1cc(C)nc(N2CCCC(C(=O)Nc3nnc(C(C)C)s3)C2)n1 (centres undefined)	-7%	10%	-100*	0%	-3%	1%[46.1 µM]
C/C(Cn1cnc([N+](=O)[O-])n1)=N\NC(=O)c1cccc(F)c1	-5%	1%	-88*	-5%	-8%	12%[46.1 µM]
Cc1cc(C(=O)Nc2nc3c(s2)CCCC3)no1	1%	0%	-107*	0%	-4%	-22%[46.1 µM]
CN(C(=O)CSc1nnc(-c2ccc([N+](=O)[O-])cc2)o1)c1ccccc1	-14%	nt	nt	-4%	-6%	nt
CCOC(=O)c1c(N)sc(N)c1C(=O)OCC	?	-6%	?	?	14µM*	2%
O=C(O)c1ccc(C[n+]2c(-c3ccccc3)csc2Nc2ccccc2)cc1	-17%	-2%	72	4%	?	-58%
